TEAD-YAP block: TEAD-YAP interaction inhibition. AID 1259422. 640,000 tested, 1.4% active. inhibition, % at 9.12 µM. HEK-TIYL cells, TEAD-Gal4/YAP UAS-luciferase luminescence; in the data active = inhibition above about 32%
MITF inh: blocks human microphthalmia-associated transcription factor; O75030; AlphaScreen MITF homodimerization, bead proximity signal; inhibition, % at 2.6 µM; 650,000 tested, 0.91% active; in the data active = inhibition above about 50%
GPR151 activ: activates the human receptor GPR151 | Q8TDV0 | PathHunter beta-arrestin GPR151 cells, luminescence | activation, % at 11.2 µM | 650,000 tested, 1% active | AID 1508602; in the data active = activation above about 4.9%
Target sequence (Q8TDV0 whole entry, looked up): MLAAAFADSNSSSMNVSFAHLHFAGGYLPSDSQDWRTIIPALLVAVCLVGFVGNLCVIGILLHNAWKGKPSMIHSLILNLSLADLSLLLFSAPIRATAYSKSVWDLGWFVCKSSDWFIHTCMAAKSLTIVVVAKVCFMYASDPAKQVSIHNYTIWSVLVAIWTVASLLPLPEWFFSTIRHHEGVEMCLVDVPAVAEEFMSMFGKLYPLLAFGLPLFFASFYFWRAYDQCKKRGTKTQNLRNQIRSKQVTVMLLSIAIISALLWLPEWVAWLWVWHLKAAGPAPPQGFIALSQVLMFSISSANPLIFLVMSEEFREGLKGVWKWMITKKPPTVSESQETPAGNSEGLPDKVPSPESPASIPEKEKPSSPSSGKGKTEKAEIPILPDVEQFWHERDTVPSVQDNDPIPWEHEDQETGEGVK
FBW7 activator: human FBW7 E3 ligase activation, primary screen | Q969H0 | AlphaScreen FBW7–phospho-cyclin E peptide binding, activator screen | normalized activity (activation), % at 26.1 µM | 650,000 tested, 0.13% active | AID 1259310; in the data active = normalized activity above about 1.9%;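 also: purified mutant Fbw7 with reduced substrate affinity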
Numbers stand for hits; . = inactive; ! = not confirmed by another sample. Most compounds without a hit are left out; they make up all but 3.5% or so of the library.

SMILES | TEAD-YAP block | MITF inh | GPR151 activ | FBW7 activator
Cc1cccc(C)c1OCC(=O)N/N=C/c1ccccc1F | 37 | . | . | .
CCOC(=O)C1=C(C)NC(=S)NC1c1ccccc1OCC(=O)Nc1ccc(C)cc1 (stereo not given) | 36 | . | . | .
Cc1c(C(=O)Oc2ccccc2)sc2ncn(Cc3cccc(F)c3)c(=O)c12 | . | . | . | .
COc1ccccc1C(=O)NC(=S)Nc1ccccc1[N+](=O)[O-] | 45 | . | . | .
N#CC1=C(N)Oc2cc(N)ccc2C1c1cccnc1 (stereo not given) | . | . | . | .
COc1ccc(C(c2sc3nc(C)nn3c2O)N2CCOCC2)cc1 (stereo not given) | . | . | . | .
CCc1nc(SCc2ccc(Cl)cc2Cl)c(C#N)c2c1CCCC2 | . | . | . | 2.2
O=C(CC12CC3CC(CC(Br)(C3)C1)C2)OCC(=O)c1ccccc1 | 67 | . | . | .
COc1ccc(C)cc1NC(=O)CNC(=O)c1nn(-c2ccc(OC)c(OC)c2)c(=O)c2ccccc12 | 35 | . | . | .
Oc1ccc(CCNc2ccnc(Nc3ccncc3)n2)cc1 | 74.9 | . | . | .
CC1CCCN(C2=NC(=O)/C(=C\c3ccc(N(C)C)cc3)S2)C1 (stereo not given) | 59 | . | . | .
O=C(NC(=S)Nc1ccc(C(=O)N2CCOCC2)cc1)c1ccc(F)cc1 | . | . | . | .
COc1cccc(NC(=O)CN2CCC(Nc3nc(C)cc(=O)[nH]3)CC2)c1 | . | . | . | .
c1ccc(-n2cnc3c(NCc4nc5ccccc5[nH]4)nc(N4CCC(N5CCOCC5)CC4)nc32)cc1 | 44 | . | . | .
CC(=O)Nc1ccc(Nc2ccnc(Nc3ccc4ncccc4c3)n2)cc1 | 37 | . | . | .
O=C(Cc1ccc(Cl)cc1)Nc1ccc2oc(-c3ccccc3F)nc2c1 | . | . | . | .
O=C(NC1CC1)C1CCN(c2ccc(-c3ccccc3)nn2)CC1 | . | . | . | .
O=c1c(=NNc2nn[nH]n2)c(=O)c2ccccc12 | 98 | . | . | .
COc1ccc(OC)c(-n2cnc3cc(C(=O)NCc4ccccc4Cl)ccc32)c1 | . | . | . | .
Cc1ccc2cc(N)ccc2n1 | . | . | . | .
CCn1c(=O)[nH]c2ncnc(-c3ccc4nc(C5COc6ccc(OC)cc6C5)[nH]c(=O)c4c3)c21 (stereo not given) | . | . | . | .
CCn1c(SCC(=O)Nc2ccc([N+](=O)[O-])cc2)nnc1-c1ccc(O)cc1 | 49.8 | . | . | .
O=C(Nc1nnc(SCC(=O)N2CCCCC2)s1)c1ccccc1Br | . | . | . | .
CCOC(=O)C1CCN(C/C=C/c2ccccc2OC)CC1 | . | . | . | .
CCCCNC(=O)CN1CCN(Cc2ccccc2Cl)C1=O | . | . | . | .
SMILES | TEAD-YAP block | MITF inh | GPR151 activ | FBW7 activator
COc1ccc(C(=O)Nc2c[nH]c(=O)[nH]c2=O)cc1[N+](=O)[O-] | . | . | . | .
COc1ccc(NC(=O)CNS(=O)(=O)c2cccc3nonc23)cc1Cl | . | . | . | .
Cc1sc2ncnc(NC(C)c3ccc(-n4ccnc4)cc3)c2c1C (stereo not given) | 47 | . | . | .
CCOC(=O)C1(C)CC(=O)C(=O)N1c1ccccc1 (stereo not given) | . | . | . | .
Oc1cccc(-c2cnn3c(NCc4ccccn4)ccnc23)c1 | 56 | . | . | .
Oc1ccc2nc(-c3ccccc3)oc2c1 | 70 | . | . | .
Cc1c(CN2CCCCC2CO)c(=O)n(-c2ccccc2)n1C (stereo not given) | . | . | . | .
CCn1c2ccccc2c2cc(CN3CCN(Cc4ccc5c(c4)c4ccccc4n5CC)CC3)ccc21 | . | . | . | .
CC1CCCN(C2=NC(=O)/C(=C\c3ccc(O)cc3)S2)C1 (stereo not given) | 61 | . | . | .
CCN(CC)c1ccc(/C=C2/SC(=S)N(CCC(=O)OC)C2=O)cc1 | 62 | . | . | .
CCC(=O)N1CCc2nc3ccccn3c(=O)c2C1 | . | . | . | .
CCc1ccc(-c2cn3ccccc3n2)cc1 | 69 | . | . | .
Brc1cccc(-c2nc3ccccc3[nH]2)c1 | . | . | . | 1.9
CCN(CC)C(=O)C1CCCN(c2nc(NCCN3CCOCC3)c3ncn(-c4ccsc4)c3n2)C1 (stereo not given) | 36.2 | . | . | .
CC(=O)c1ccc2c(c1)[nH]c1cc(C(C)=O)ccc12 | 46 | . | . | .
O=C(Nc1cc(-c2ccccc2Oc2cccc(F)c2)ccn1)C1CCOC1 (stereo not given) | 33 | . | . | .
CCN(CC)C(=O)CCc1nnc(CCc2ccc(OC)cc2)o1 | . | . | . | .
O=C(CN1CCC(n2nnc3cc(C(F)(F)F)ccc32)CC1)OCc1ccccc1 | . | . | . | .
O=C(Nc1ccc(N2CCCC2=O)cc1)c1ccco1 | 59.2 | . | . | .
COc1ccc(CN2CCN(C(=O)c3cccc4ccccc34)CC2)cc1OC | . | . | . | .
COc1cc(C(=O)/C=C/Nc2ccc(I)cc2)cc(OC)c1OC | 35.5 | . | . | .
COc1ccc(Cn2c(=S)[nH]c3cc(C(=O)Nc4ccc(OC)c(OC)c4)ccc3c2=O)cc1 | . | . | . | .
O=C(Nc1ccc(Oc2ccccc2)cc1)c1cccc(S(=O)(=O)N2CCOCC2)c1 | 33.7 | . | . | .
Cc1nc(-c2ccccn2)cc(N2CCCCC2)n1 | 40 | . | . | .
COc1ccc(-c2cnc(NCCCn3ccnc3)nc2)cc1 | . | . | . | .
SMILES | TEAD-YAP block | MITF inh | GPR151 activ | FBW7 activator
Nc1c(C(=O)Nc2ccc(Oc3ccccc3)cc2)sc2nc3c(cc12)C(=O)CCC3 | 37 | . | . | .
C=CC[C@H]1CC=C[C@H](CC=C)N1C(=O)C(F)(F)F | . | . | . | .
O=C(NN1C(=O)CSC1=S)C(=O)NN1C(=O)CSC1=S | . | 64 | . | .
CC(CNC(=O)c1ccc2c(c1)CC(c1nc3ccc(-c4ccnc(N)n4)cc3[nH]1)CO2)c1cccs1 (stereo not given) | 44.8 | . | . | 2.7
COc1ccccc1C1CC(=O)c2c(ccc3ccccc23)N1 (stereo not given) | 61 | . | . | .
CCCCOc1ccc(C(=O)Nc2ccc3c4c(cccc24)C(=O)N3CC)cc1 | . | . | . | .
COc1cc(C2C(C#N)=C(N)N(c3ccc(C)cc3)C3=C2C(=O)CCC3)cc(OC)c1OC (stereo not given) | 61 | . | . | .
O=C(c1ccc(Cl)cc1Cl)N1CCCC(C(F)(F)F)C1 (stereo not given) | . | . | . | .
CN=c1scc(-c2ccccc2Br)n1/N=C/c1ccc[nH]1 | 88 | . | . | .
NC(=O)c1sc2nc3c(c(-c4cccs4)c2c1N)CCCCC3 | 36.1 | . | . | .
NC1=NC2(CCCCCC2)n2c(nc3ccccc32)N1 | 78 | . | . | .
COc1ccc(-c2cc(C(F)(F)F)n3nc(C(=O)NC(C)(C)CC(C)(C)C)cc3n2)cc1OC | . | . | . | .
COc1cccc(/C=C2/SC(=S)N(CCCC(=O)O)C2=O)c1OC | 80 | . | . | .

Compound activity from PubChem.
